# Rac1 wt modul = wildtype Rac1 GTP binding modulators, primary screen, biochemical, GST-Rac1 beads, flow cytometry, multiplex; fluorescent GTP binding; actives lie on both sides; 0 = cold GTP competed, 100 = untreated; GTP binding activity (% of control), % at 10 µM; 190,000 tested, 0.27% active; AID 757, 2007;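 active means GTP binding activity at least 20 points away from the 100% control level, either lower or higher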
# Cdc42 wt GTP = modulators of GTP binding to wildtype Cdc42, primary screen, biochemical, multiplex bead flow cytometry, Bodipy-GTP. Cell division control protein 42 homolog (Homo sapiens), P60953. GST-Cdc42 beads; actives lie on both sides. percent activity (GTP binding), % at 10 µM. 190,000 tested, 0.2% active. AID 761, 2007;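 active means percent activity GTP binding at least 20 points away from the 100% baseline, either down as inhibitor or up as activator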;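 further: median bead fluorescence of bound Bodipy-FL-GTP at 100 nM; 0% = excess unlabeled GTP control and 100% = no compound control; below 100% means less GTP binding so inhibitor and above means activator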
# Target sequence (P60953 whole entry, looked up): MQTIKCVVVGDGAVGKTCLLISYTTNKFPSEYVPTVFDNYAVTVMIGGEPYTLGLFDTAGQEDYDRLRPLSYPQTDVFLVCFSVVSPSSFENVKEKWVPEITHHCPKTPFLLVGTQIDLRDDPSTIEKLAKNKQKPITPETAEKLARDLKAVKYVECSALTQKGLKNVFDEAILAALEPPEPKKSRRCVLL
# Rac1 mut GTP = GTP binding modulators of activated mutant Rac1, primary screen, biochemical, bead-based flow cytometry, multiplex, fluorescent GTP | Ras-related C3 botulinum toxin substrate 1 (Homo sapiens), P63000 | GST-Rac1 activated beads; actives lie on both sides; 100% means binding = to untreated wells | percent activity (GTP binding), % at 10 µM | 190,000 tested, 0.11% active | AID 764, 2007;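 active means GTP binding at least 20 percentage points away from the 100% baseline, in either direction, so actives lie on both sides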
# HRas wt GTP bind = modulators of GTP binding to HRas wildtype, primary screen, biochemical, bead-based flow cytometry, multiplex. GTPase HRas (Homo sapiens), P01112. GTP binding activity, % at 10 µM. 190,000 tested, 0.14% active. GST-Ras wt beads, Bodipy-FL-GTP binding; actives lie on both sides;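 active means GTP binding activity at least 20% away from the 100% baseline, either lowered as inhibitor or raised as activator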;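 further: 0% = unlabeled GTP competition control and 100% = no-compound control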
# Target sequence (P01112 whole entry, looked up): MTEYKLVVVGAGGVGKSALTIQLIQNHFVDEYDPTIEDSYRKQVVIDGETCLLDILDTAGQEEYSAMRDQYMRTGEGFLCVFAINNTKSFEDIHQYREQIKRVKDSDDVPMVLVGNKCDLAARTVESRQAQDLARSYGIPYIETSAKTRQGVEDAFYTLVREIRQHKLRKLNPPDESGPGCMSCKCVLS
# Rab7 wt modul = modulators of GTP binding to Rab7, primary screen, biochemical, wildtype, multiplex bead flow cytometry; 190,000 tested, 0.055% active; AID 758, 2007; GTP binding activity (percent of control), % at 10 µM; Rab7 GTPase wild type (dog), Bodipy-FL-GTP binding; GST-Rab7 beads, fluorescent GTP binding; actives lie on both sides; untreated = 100%, excess cold GTP = 0%;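 active means fluorescent GTP binding to Rab7 beads changed by at least 20 points from the 100% baseline, either direction, mostly lower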;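 further: median green fluorescence of bound Bodipy-FL-GTP per Rab7 bead population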
# Rab2A wt mod = modulators of GTP binding to Rab2A wildtype, primary screen, biochemical, dog, bead-based flow cytometry, multiplex | Ras-related protein Rab-2A (Canis lupus familiaris), P61105 | GST-Rab2 wt beads, Bodipy-GTP binding | GTP binding activity, % at 10 µM | 190,000 tested, 0.19% active | AID 760, 2007;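 active means GTP binding activity at least 20 points away from 100%, either lowered or raised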;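 further: 0% = beads with excess unlabeled GTP and 100% = no-compound control corrected for plate trend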
# Starred values were filed as active, the others as inactive; ? = inconclusive; . = no result shown; [ ] = another dose, or the depositor's remark. Shown are actives, neighbours in structure and some others; about 0.38% of the full set was active somewhere.
SMILES,Rac1 wt modul,Cdc42 wt GTP,Rac1 mut GTP,HRas wt GTP bind,Rab7 wt modul,Rab2A wt mod
COc1cc2[nH]c(=S)nc(NCc3cccs3)c2cc1OC,60*,61*,81,63*,90,66*
CCOC(=O)N1CCN(/C=C(\C#N)c2nc3ccccc3s2)CC1,124*[activator],114,118,121*[activator],120*[activator],129*[activator]
CS(=O)(=O)N(Cc1ccccc1)c1ccc(C(=O)Nc2cccnc2)cc1,104,102,99,100,96,102
CC1Cc2ccccc2N1S(=O)(=O)c1cccc(C(=O)NCCCO)c1 (stereo not drawn),123*[activator],113,108,108,110,112
CCN(CC)c1ccc2c(c1)oc(=O)c1c(Cl)cc(=O)oc12,87,88,78*,89,93,89
Cc1ccccc1-c1nnc(NC(=O)c2ccc(N3C(=O)CCC3=O)cc2)s1,130*[activator],109,104,106,104,106
CS(=O)(=O)c1ccc(C(=O)OCc2nnc(-c3ccccc3)o2)cc1[N+](=O)[O-],89,76*,74*,87,100,85
O=C(NCc1cccnc1)c1cccn2c(=O)c3sccc3nc12,76*,87,86,87,91,82
COc1cc([N+](=O)[O-])ccc1N=Nc1c(N)[nH]n(-c2ccccc2)c1=O,81,78*,83,85,87,80
Cc1csc(NC(=O)c2cc(=O)[nH]c3ccc(S(=O)(=O)N4CCOCC4)cc23)n1,75*,80,89,84,94,79*
Cc1ncc(CC(=O)n2cc(C(=O)c3cc(F)ccc3O)cn2)s1,99,97,98,98,97,97
O=C(c1ccco1)c1cn(CC(=O)N2CCCCCC2)c2ccccc12,95,100,95,99,101,98
CCN1/C(=C/C=C/C=C/c2sc3ccccc3[n+]2CC)Sc2ccccc21,89,63*,?,51*,.,57*
CCOC(=O)C1CCCN(Cc2cc(Br)c(OC)cc2OC)C1 (stereo not drawn),95,97,98,96,94,97
CC1(C)Cc2c(sc3c2C2=NCCN2C=N3)CS1,123*[activator],113,104,106,104,107
CS(=O)(=O)Nc1ccccc1C(=O)O,105,102,99,99,102,99
CCN(CC(=O)NC(C)C)C(=O)C(CCSC)NC(=O)c1cccc(C)c1 (stereo not drawn),102,97,99,98,99,100
COc1cccc(C2CC(c3ccccc3OC)n3ncnc3N2)c1 (stereo not drawn),107,98,98,100,100,99
CCOc1ccc(-n2c(C)nc3cc(C(=O)NCc4ccc5c(c4)OCO5)ccc32)cc1,77*,77*,79*,80,86,71*
COCCn1c(N)c(C(=O)Nc2sc3c(c2C(=O)OC)CCCC3)c2nc3ccccc3nc21,77*,63*,80,63*,84,69*
Cc1ccc(NC(=S)Nc2ccc3nc(-c4ccccn4)c(-c4ccccn4)nc3c2)cc1C,125*[activator],101,104,103,105,100
COc1ccc(-c2nnc3n2N=C(C)CS3)cc1OC,89,95,91,93,94,93
COc1cc(S(=O)(=O)N2CCC(C(N)=O)CC2)c(C)cc1C,100,101,99,100,99,104
COc1cccc(C(=O)Nc2cccc(C(=O)NCC(C)C)c2)c1,102,104,99,100,96,99
O=C(O)c1ccccc1C(=O)NCc1cccnc1,104,99,102,101,97,100
SMILES,Rac1 wt modul,Cdc42 wt GTP,Rac1 mut GTP,HRas wt GTP bind,Rab7 wt modul,Rab2A wt mod
COc1cc(/C=N/NC(=O)CCn2nnc3ccccc32)ccc1O,101,103,99,101,99,99
Cc1cc(NC(=O)C2=C(O)c3ccccc3S(=O)(=O)N2C)no1,102,100,100,99,96,100
CS(=O)(=O)N1CCN(C(=O)C2c3ccccc3Oc3ccccc32)CC1,121*[activator],116,102,111,103,112
CSc1ccccc1NC(=O)c1ccc(Br)o1,99,97,96,97,99,98
N#Cc1cccc(NC(=O)CSc2nnc(-c3n[nH]c4ccccc34)o2)c1,89,92,92,91,91,92
COc1cc(/C=N/NC(=O)c2cnn3c(C)cc(-c4ccccc4)nc23)ccc1O,89,89,89,96,94,89
O=C(Cn1cnc2cc([N+](=O)[O-])ccc2c1=O)NCc1ccc(Cl)cc1,74*,77*,86,84,91,80
CCCCCCCCCCCC(=O)c1c(O)cccc1O,83,79*,79*,82,89,81
Cc1cc2ncn(CCC(=O)NC3CCCC3)c2cc1C,96,99,94,100,106,99
CSC1=N/C(=C\c2ccc(C)cc2)C(=O)S1,103,107,99,105,98,104
CC1=NC(=O)C(N=Nc2ccccc2C(=O)O)N1c1ccccc1 (stereo not drawn),79*,80,81,84,91,80
CN1CCN(C(=O)/C=C\C(=O)O)CC1,104,99,99,99,99,99
O=C(NC1CCCCC1)C(c1ccco1)N(Cc1ccco1)C(=O)c1ccco1 (stereo not drawn),100,100,98,64*,98,98
O=[N+]([O-])c1cc(-c2ncccn2)c([N+](=O)[O-])s1,95,81,76*,96,101,92
COc1ccc(CCNc2nc(=S)[nH]c3cc(OC)c(OC)cc23)cc1OC,71*,49*,67*,48*,74*,47*
Cc1cc(N2C(=O)C3CC=CCC3C2=O)cc(C)c1Br (stereo not drawn),111,104,98,101,100,97

# Compound activity (PubChem BioAssay)
